{"source": "ChEMBL document CHEMBL3988442", "about": "“University of Dundee, Small-Polar-MMV Screening Library” (2021)", "note": "Among all 48,000 compounds or so, about 13,000 (27%) showed an effect of 50% or more. Some of the results follow."}
{"system": "Wolbachia pipientis", "test": "Anti-Wolbachia Cell-Based Screen", "format": "functional", "set-up": "scale not given: in the data most compounds retested in dose-response had high values", "conditions": "5 µM", "units": {"Percent Effect": "%"}}
{"smiles": "Cc1noc([C@@H]2C[C@H](NC(=O)NC(C)C)CN2C)n1", "Percent Effect": -7.021}
{"smiles": "CC(O)CNc1nc(-c2cccnc2)nc2c1CCC2", "note": "(stereo not drawn)", "Percent Effect": -9.754}
{"smiles": "COc1cc(C)nc(N2CCN(C(=O)CNC(C)(C)C)CC2)n1", "Percent Effect": -7.081}
{"smiles": "O=C(Cn1cccn1)N1CCC(Cn2cc(-c3ccsc3)nn2)CC1", "Percent Effect": 4.923}
{"smiles": "CN(C)C(=O)N1CC2(CCN(CC3CC3)CC2)c2cc(F)ccc21.O=C(O)C(F)(F)F", "Percent Effect": -28.12}
{"smiles": "CC(OCC1CC1)C(=O)N1CCCN(c2ncccc2C#N)CC1", "note": "(stereo not drawn)", "Percent Effect": 0.6677}
{"smiles": "Cn1cc(N2CCCC(NCc3cccc4c3OCCCO4)C2)cn1", "note": "(stereo not drawn)", "Percent Effect": 5.522}
{"smiles": "O=C(C[S+]([O-])C1CCCC1)NCCOc1cccc(Cl)c1", "note": "(stereo not drawn)", "Percent Effect": -1.497}
{"smiles": "O=C(N[C@H]1CN(Cc2ccsc2)[C@@H]2CCCO[C@H]12)C1CC1.O=C(O)C(F)(F)F", "Percent Effect": 106.9}
{"smiles": "CC(=O)N1CC(C(=O)Nc2cccc(OC(F)F)c2)C1", "Percent Effect": 13.11}
{"smiles": "CC(=O)c1c(C)nn(CC(=O)Nc2ccc(Br)cc2)c1C", "Percent Effect": -0.7117}
{"smiles": "Cc1cc(C(=O)Nc2ccc(CN3CCOCC3)cn2)n(C)n1", "Percent Effect": -8.587}
{"smiles": "CCCn1cnc2c1CN(C(=O)c1ccc(F)cc1)[C@H](C(=O)OC)C2", "Percent Effect": 6.422}
{"smiles": "CCC(=O)N1CCc2[nH]cnc2C12CCN(CC1CCOC1)CC2", "note": "(stereo not drawn)", "Percent Effect": -0.5236}
{"smiles": "CSc1ccsc1C(=O)NS(=O)(=O)c1ccc(F)cc1", "Percent Effect": -34.42}
{"smiles": "CC(C)(C)C(=O)NCCC(=O)N1CCC(Nc2cccnn2)CC1", "Percent Effect": 101.9}
{"smiles": "COC(=O)c1cccc(C(=O)N2CCCC(n3cncn3)C2)c1", "note": "(stereo not drawn)", "Percent Effect": 108.5}
{"smiles": "O=C(CS(=O)(=O)c1cccc[n+]1[O-])NC1CCCc2ccccc21", "note": "(stereo not drawn)", "Percent Effect": 4.468}
{"smiles": "NC(=O)C1CCN(CCCNC(=O)Nc2nccs2)CC1", "Percent Effect": 104.9}
{"smiles": "CCc1nn(C)c(CC)c1CNC(=O)Nc1cccc([S+](C)[O-])c1", "note": "(stereo not drawn)", "Percent Effect": 3.217}
{"smiles": "COCCS(=O)(=O)NC(C)c1cccc(-n2cccn2)c1", "note": "(stereo not drawn)", "Percent Effect": 2.381}
{"smiles": "CCCC(C)CN1CCC(n2cc(CCCO)nn2)CC1", "note": "(stereo not drawn)", "Percent Effect": -3.716}
{"smiles": "O=C(NS(=O)(=O)c1cccc(C(F)(F)F)c1)c1cnsn1", "Percent Effect": 1.908}
{"smiles": "COc1ccc2c(ccn2CC(=O)N2CCCC2Cn2cccn2)c1", "note": "(stereo not drawn)", "Percent Effect": 2.808}
{"smiles": "COCCOCCC(=O)Nc1c(-c2ccc(F)cc2)ncn1C", "Percent Effect": -3.986}
{"smiles": "Cc1ccsc1C(=O)N1CC(C(=O)NC(C)C)C2(CCOCC2)C1", "note": "(stereo not drawn)", "Percent Effect": 2.071}
{"smiles": "Cc1ccc(Oc2c(F)cccc2OC[C@@H](N)CC(C)C)cc1", "Percent Effect": 105.2}
{"smiles": "O=C(c1ccc(C2CCCO2)s1)N1CCN(c2ccccc2F)CC1", "note": "(stereo not drawn)", "Percent Effect": 2.107}
{"smiles": "CCCC(=O)N1CCC(c2nc(O)c3c(n2)CCN(C2CCCC2)C3)C1", "note": "(stereo not drawn)", "Percent Effect": 91.38}
{"smiles": "c1cnc(NCCCOC2CCOCC2)nc1", "Percent Effect": 1.156}
{"smiles": "CC(O)CN1CCC(CN(C)Cc2cc(F)cc3cccnc23)CC1", "note": "(stereo not drawn)", "Percent Effect": -9.016}
{"smiles": "Cc1occc1C(=O)NCC(=O)N(C)CCCOc1ccccc1", "Percent Effect": 11.74}
{"smiles": "CC(Cn1cnc2cn(C)nc2c1=O)Oc1cccnc1", "note": "(stereo not drawn)", "Percent Effect": -0.8182}
{"smiles": "Cc1cnn(CC2CC2)c1NC(=O)c1cccnc1O", "Percent Effect": -0.1453}
{"smiles": "O=C(CSc1ccccc1)N1C[C@H]2CC[C@@H]1CN(Cc1ccncc1)C2", "Percent Effect": -7.761}
{"smiles": "N#CC1(NC(=O)c2nccc3ccccc23)CCSCC1", "Percent Effect": -2.14}
{"smiles": "COCCCn1ccc(NC(=O)NCCCn2ccnc2)n1", "Percent Effect": 5.848}
{"smiles": "CCc1c(C)nc(C)nc1N1C[C@@H](CN(C)C)[C@@H](CO)C1", "Percent Effect": -2.089}
{"smiles": "COc1cccc2[nH]cc(CCNC(=O)N3CCCC3CO)c12", "note": "(stereo not drawn)", "Percent Effect": -6.356}
{"smiles": "CCc1nc(C(=O)N2CCN(Cc3ccc(Cl)cc3)CC2)c[nH]1", "Percent Effect": 7.187}
{"smiles": "O=C(CCc1ccncc1)Nc1ccc(OCC2CC2)cc1", "Percent Effect": 33.82}
{"smiles": "COc1cc(CNC2CCc3nc(C)nn3C2)cc2c1OCO2", "note": "(stereo not drawn)", "Percent Effect": 104.6}
{"smiles": "CC(c1ccco1)N(C(=O)Cn1nc2n(c1=O)CCCCC2)C1CC1", "note": "(stereo not drawn)", "Percent Effect": 105.1}
{"smiles": "CC(C)c1cccc(NC(=O)Cn2c(=O)n(C)c(=O)c3sccc32)c1", "Percent Effect": 155.2}
{"smiles": "Cc1noc(-c2ccc(N3CCC(C(=O)N4CCCC4)CC3)nc2)n1", "Percent Effect": -5.391}
{"smiles": "Cc1ccc(CN2CCC3(CC2)CC(c2cccnc2)C(=O)N3C)o1.O=C(O)C(F)(F)F.O=C(O)C(F)(F)F", "note": "(stereo not drawn)", "Percent Effect": 111.7}
{"smiles": "Cc1ccc(N2CC[C@H]3O[C@H](C(=O)N4CCCCO4)CC[C@H]32)nn1.O=C(O)C(F)(F)F", "Percent Effect": 105.7}
{"smiles": "COCc1ccccc1C(=O)NCC(c1c(F)cccc1F)N(C)C", "note": "(stereo not drawn)", "Percent Effect": -0.8203}
{"smiles": "c1ncn(CC2CN(Cc3noc(C4CC4)n3)CCO2)n1", "note": "(stereo not drawn)", "Percent Effect": 0.6807}
{"smiles": "O=c1[nH]c(-c2ccccn2)nc2c1CCN(Cc1cccc(O)c1)C2", "Percent Effect": 110.8}
{"smiles": "CCC(C)NS(=O)(=O)Cc1cccc(NC(=O)c2cc[nH]c2C)c1", "note": "(stereo not drawn)", "Percent Effect": 3.733}
{"smiles": "Cc1cccc2c1OCCCC2NCc1nccn1Cc1ccccc1", "note": "(stereo not drawn)", "Percent Effect": -13.33}
{"smiles": "CSCCc1c(-c2ccccc2)ncn1[C@H]1C[C@@H](C(=O)O)N(C)C1", "Percent Effect": 9.47}
{"smiles": "CCNC(=O)C1(Cc2cc(-c3ccccc3)no2)CCCN(C(C)=O)C1", "note": "(stereo not drawn)", "Percent Effect": 105.3}
{"smiles": "CCc1ccc(CN2CCc3c(nnn3C)C2COC)cc1.O=C(O)C(F)(F)F", "note": "(stereo not drawn)", "Percent Effect": -3.58}
{"smiles": "CNc1nc(CNC(=O)Nc2cccc(F)c2C)cs1", "Percent Effect": -1.885}
{"smiles": "COCCCNC(=O)C1(NC(=O)c2ccc3[nH]ncc3c2)CCCC1", "Percent Effect": -2}
{"smiles": "CCC[C@@H]1CN(C(=O)c2cc(-c3cccs3)n(C)n2)C[C@H]1N(C)C", "Percent Effect": 95.7}
{"smiles": "CN(Cc1cnn(C)c1)C1CCN(c2cccc(-c3cscn3)c2)CC1", "Percent Effect": -7.204}
{"smiles": "CCCC(C)(C)NC(=O)c1ccc(CC2CC(=O)NC2=O)cc1", "note": "(stereo not drawn)", "Percent Effect": -6.168}
{"smiles": "Cc1csc2c(N3CCC(NCCc4ccnn4C)CC3)ncnc12", "Percent Effect": 1.51}
{"smiles": "Cc1ccc(N2CCCc3sc(C(=O)NCCO)nc32)nn1", "Percent Effect": -4.347}
{"smiles": "Cl.NC(=O)C1CN(c2ccc(F)cc2)CCN1", "note": "(stereo not drawn)", "Percent Effect": 113.5}
{"smiles": "Cc1nnc(C(C)N2CCN(Cc3ccc(C#N)cc3)CC2)o1", "note": "(stereo not drawn)", "Percent Effect": 2.063}
{"smiles": "Cc1ccccc1CSc1nc(N)cc(N2CCCC(C(N)=O)C2)n1", "note": "(stereo not drawn)", "Percent Effect": -15}
{"smiles": "O=C(Nc1cccs1)N1CC(c2nc(C3CC3)no2)C1", "Percent Effect": 10.74}
{"smiles": "COc1ccc(F)c(CN2CCCC3(CCN(C(=O)CSC)C3)C2)c1", "note": "(stereo not drawn)", "Percent Effect": -11.54}
{"smiles": "Cn1cc(C(=O)N2CC[C@H](N3CCOCC3)[C@H](CCCO)C2)cn1", "Percent Effect": -10.44}
{"smiles": "Fc1ccc(C2(NCc3noc(C4CC4)n3)CCC2)cc1", "Percent Effect": 7.462}
{"smiles": "COC(=O)C(c1cc(F)ccc1F)N(C)C(=O)c1cccnc1O", "note": "(stereo not drawn)", "Percent Effect": 1.784}
{"smiles": "Cc1cccc(-c2noc([C@@H]3Cc4nc[nH]c4CN3)n2)c1", "Percent Effect": -0.5604}
{"smiles": "CC1CCCN(CCNC(=O)c2ccn(-c3ccc(F)cc3)n2)C1", "note": "(stereo not drawn)", "Percent Effect": 89.11}
{"smiles": "Cc1cccc2c1CCN(c1cc(N3CCCC3CO)ncn1)C2", "note": "(stereo not drawn)", "Percent Effect": 1.096}
{"smiles": "CNC(=O)c1ccc(C2CN(C(=O)c3c[nH]nc3C)CCO2)nc1", "note": "(stereo not drawn)", "Percent Effect": 101.4}
{"smiles": "CC(C)C(=O)Nc1ccc2c(c1)ncn2CC(=O)NCCN(C)C", "Percent Effect": 87.82}
{"smiles": "COCCNC(=O)Cn1nc(C(C)C)c2cnn(C(C)(C)C)c2c1=O", "Percent Effect": -0.4126}
{"smiles": "Cn1ncc2c1C(COCC1CC1)CN(C(=O)Cc1ccsc1)C2", "note": "(stereo not drawn)", "Percent Effect": 0.3372}
{"smiles": "FC(F)(F)CN1CCC(CNc2nc3ccccc3o2)C1", "note": "(stereo not drawn)", "Percent Effect": 19.02}
{"smiles": "Cc1ncsc1CN1CCOC(C)(C(N)=O)C1", "note": "(stereo not drawn)", "Percent Effect": 122.3}
{"smiles": "CCS(=O)(=O)N1CCC(NCC2CNc3cc(C)nn3C2)CC1", "note": "(stereo not drawn)", "Percent Effect": -5.639}
{"smiles": "Cc1noc(C)c1CN1CCC2(CC1)CC(Oc1cccnc1)C2.O=C(O)C(F)(F)F.O=C(O)C(F)(F)F", "Percent Effect": 7.225}
{"smiles": "CC(NC(=O)CCCC(=O)c1cccs1)c1nnc2n1CCC2", "note": "(stereo not drawn)", "Percent Effect": 92.19}
{"smiles": "CCN(Cc1nc2c(cnn2C)c(=O)[nH]1)c1cccc(Cl)c1", "Percent Effect": -0.7695}
{"smiles": "Cc1cc2c(cc1Cl)C=CC1(CCN(CC(=O)N3CCCC3)CC1)O2", "Percent Effect": 122.5}
{"smiles": "O=C(O)C1(Cc2cc(-c3ccccc3F)no2)CCOCC1", "Percent Effect": 118.9}
{"smiles": "CC(C)c1nc(C2CCCN2C(=O)CCn2cncn2)no1", "note": "(stereo not drawn)", "Percent Effect": 104.8}
{"smiles": "Cn1c(CO[C@H]2CN(S(C)(=O)=O)C[C@H]2F)nc2ccccc21", "Percent Effect": 0.03029}
{"smiles": "CN1CC(=O)N(c2ccccc2)CC12CCN(C(=O)c1cnccn1)C2.O=C(O)C(F)(F)F", "note": "(stereo not drawn)", "Percent Effect": 102.5}
{"smiles": "Cc1cc(CN(C)C(=O)CN2CCCCCC2=O)no1", "Percent Effect": 104.9}
{"smiles": "CC(=O)N1CCCN(S(=O)(=O)c2cc3ccccc3o2)CC1", "Percent Effect": -15.12}
{"smiles": "CC(=O)N1CCCC1c1nnn2cc(NCc3cccnc3)ccc12.O=C(O)C(F)(F)F.O=C(O)C(F)(F)F", "note": "(stereo not drawn)", "Percent Effect": 4.094}
{"smiles": "O=C(CCCn1cncn1)N1CCC2(CC1)[C@H](O)C[C@@H]2OCCO", "Percent Effect": -4.804}
{"smiles": "CCn1ncc2c1C(COC)CN(Cc1ccsc1)C2", "note": "(stereo not drawn)", "Percent Effect": -10.45}
{"smiles": "Cc1ccc(C(=O)N2CCOC(c3nc(C(C)(C)C)n[nH]3)C2)c(=O)[nH]1", "note": "(stereo not drawn)", "Percent Effect": -10.02}
{"smiles": "Cc1ncncc1C(=O)N1CCCN(Cc2ncc(Cl)n2C)CC1", "Percent Effect": 13.88}
{"smiles": "COCCNC(=O)c1ccoc1CN1c2ccccc2CC1C", "note": "(stereo not drawn)", "Percent Effect": -13.79}
{"smiles": "Cc1ccc(CNCC2CCc3nnc(C(C)C)n3C2)s1", "note": "(stereo not drawn)", "Percent Effect": -11.01}
{"smiles": "CNc1ccnc(N2C[C@@H](C)[C@](O)(C3CCC3)C2)n1", "Percent Effect": -0.8884}
{"smiles": "CC(C)OCCCNC(=O)c1ccc(-c2ccco2)[nH]c1=O", "Percent Effect": -5.072}
{"smiles": "COCCSc1ccc(C(C)NC(=O)Nc2cccnc2)cc1", "note": "(stereo not drawn)", "Percent Effect": -3.032}
{"smiles": "Cc1cc(CC(C)Nc2nc(C3CCCC3)nc3c2cnn3C)[nH]n1", "note": "(stereo not drawn)", "Percent Effect": 4.574}
{"smiles": "NC(=O)CSCC(=O)NCC1CCCC1", "Percent Effect": 107.6}
{"smiles": "CC(C)OCCC1CCCCN1S(C)(=O)=O", "note": "(stereo not drawn)", "Percent Effect": 3.961}
